{
  "source": "PubChem BioAssay",
  "note": "Values without a mark were called inactive. The rule behind the calls is not given here.",
  "data": [
    {"molecular_target": "Pantothenate synthetase (Mycobacterium tuberculosis (strain ATCC 25618 / H37Rv)) (UniProt P9WIL5)", "sequence (P9WIL5 whole entry, looked up)": "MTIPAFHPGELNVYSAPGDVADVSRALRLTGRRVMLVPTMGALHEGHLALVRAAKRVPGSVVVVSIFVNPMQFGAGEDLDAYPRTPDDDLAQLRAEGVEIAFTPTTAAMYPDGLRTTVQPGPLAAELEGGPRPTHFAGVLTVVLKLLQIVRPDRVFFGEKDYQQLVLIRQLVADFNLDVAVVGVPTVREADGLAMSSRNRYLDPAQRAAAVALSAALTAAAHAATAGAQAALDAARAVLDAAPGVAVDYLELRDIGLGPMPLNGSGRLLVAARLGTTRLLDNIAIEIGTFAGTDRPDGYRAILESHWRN", "test": "Recombinant Mtb pantothenate synthetase (PanC) inhibitors, coupled enzyme, confirmatory (AID 375);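 note: 0% = full reaction with vehicle and 100% = no enzyme background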", "details": "coupled enzyme assay; at 10 µM, hits give high values", "units": {"inhibition": "%"}, "values": [
      {"smiles": "COc1ccccc1NC(=O)CSc1nnc(-c2ccncc2)o1", "inhibition": 0},
      {"smiles": "CCCn1c(SCC(=O)Nc2nnc(-c3ccccc3)s2)nnc1-c1ccccn1", "inhibition": 0},
      {"smiles": "O=C(OCCN1C(=O)c2ccccc2C1=O)c1ccc(S(=O)(=O)N2CCCCCC2)cc1", "inhibition": 0},
      {"smiles": "Cc1cccc(C(=O)N2CCC(n3nnc4cc(F)ccc43)CC2)c1", "inhibition": 0},
      {"smiles": "CC(C)Cn1c(N)c(C(=O)COC(=O)c2ccc3c(c2)OCCO3)c(=O)n(C)c1=O", "inhibition": 0},
      {"smiles": "O=c1c2c3c(sc2n2cnnc2n1CCc1ccccc1)CCCC3", "inhibition": 5},
      {"smiles": "CC(C)(C)C(=O)Oc1cc(N)n(S(=O)(=O)c2ccccc2)n1", "inhibition": 0},
      {"smiles": "Cc1nc(CCNC(=O)c2ccccc2)cs1", "inhibition": 0},
      {"smiles": "CCCC(=O)Nc1ccc2oc(-c3cccnc3)nc2c1", "inhibition": 0},
      {"smiles": "COCC(=O)N(C)c1nnc(-c2ccccn2)s1", "inhibition": 2},
      {"smiles": "Cc1cccc(N2CN=c3s/c(=C\\c4ccncc4)c(=O)n3C2)c1", "inhibition": 6},
      {"smiles": "COc1nc(NCCc2ccc(OC)c(OC)c2)nc(NC(C)(C)CO)n1", "inhibition": 0},
      {"smiles": "COc1ccc(CCNC(=O)c2nc3ncccn3n2)cc1OC", "inhibition": 0},
      {"smiles": "FC(F)Oc1cccc2cccnc12", "inhibition": 6},
      {"smiles": "COc1ccc(CN2C(=O)[C@@H]3C(c4ccc(F)cc4)=NO[C@@H]3C2=O)cc1", "inhibition": 2},
      {"smiles": "CCN(CC)C1CCCCC1NS(=O)(=O)c1ccc(Cl)cc1", "note": "(centres undefined)", "inhibition": 0},
      {"smiles": "C=CCn1c(SCc2cccc(C#N)c2)nnc1-c1ccccc1O", "inhibition": 0},
      {"smiles": "COC(=O)CCN1CCC(C(N)=O)CC1", "inhibition": 1},
      {"smiles": "Cc1nn(Cc2ccccc2)c(C)c1NC(=O)CCC(=O)O", "inhibition": 2},
      {"smiles": "CSc1nc(C)c(C(=O)Nc2ccccc2)c(C)c1C#N", "inhibition": 0},
      {"smiles": "Cc1cnc(NC(=O)CSc2nnc(-c3ccccc3)n2Cc2ccccc2)s1", "inhibition": 0},
      {"smiles": "CCCC(=O)Nc1cccc(NC(=O)CN2CCN(c3ccccc3OC)CC2)c1", "inhibition": 0},
      {"smiles": "COc1cccc(OCC(=O)Nc2ccccc2C(N)=O)c1", "inhibition": 4},
      {"smiles": "O=C(COC(=O)C1CC2C=CC1C2)Nc1ccc2c(c1)OC(F)(F)O2", "note": "(centres undefined)", "inhibition": 0},
      {"smiles": "COC(=O)c1ccc(NC(=O)C(C)N2C(=O)c3ccccc3C2=O)cc1", "note": "(centres undefined)", "inhibition": 8},
      {"smiles": "COC(=O)c1sccc1NC(=O)c1ccco1", "inhibition": 1},
      {"smiles": "COc1cccc(N2CCN(c3c4c(nc5ncnn35)CCC4)CC2)c1", "inhibition": 0},
      {"smiles": "O=C1NC2=C(C(=O)CCC2)C(c2ccc3ncccc3c2)N1", "note": "(centres undefined)", "inhibition": 0},
      {"smiles": "CCCSc1nc(N)c(C#N)c(-c2ccc(C)cc2)c1C#N", "inhibition": 2},
      {"smiles": "Cc1ccc(-n2c(SCC3CCCCO3)nnc2-c2ccco2)cc1", "note": "(centres undefined)", "inhibition": 6},
      {"smiles": "C=CCn1c(SCC(=O)Nc2cccc(OC)c2)nnc1-c1cccnc1", "inhibition": 0},
      {"smiles": "C=CCn1c(SCC(=O)NCC2CCCO2)nnc1C1CCCCC1", "note": "(centres undefined)", "inhibition": 8},
      {"smiles": "CC(C)(C)NS(=O)(=O)c1ccc(CCC(=O)O)cc1", "inhibition": 0},
      {"smiles": "CN(C)S(=O)(=O)c1ccc2c(c1)C(CC(=O)O)OC2=O", "note": "(centres undefined)", "inhibition": 4},
      {"smiles": "CCCCn1c(CN2CCN(CCO)CC2)nc2ccccc21", "inhibition": 0},
      {"smiles": "CS(=O)(=O)N1CCN(CC2CC3C=CC2C3)CC1", "note": "(centres undefined)", "inhibition": 8},
      {"smiles": "CCOC(=O)c1ccc(CC2S/C(=C(\\C#N)C(C)=O)NC2=O)cc1", "note": "(centres undefined)", "inhibition": 10},
      {"smiles": "CC(C)(C)c1cc(C(=S)N2CCN(CCO)CC2)cc(C(C)(C)C)c1O", "inhibition": 5},
      {"smiles": "COCCNC(=O)C(c1cccc(OC)c1)N(Cc1cccs1)C(=O)Cn1nnc2ccccc21", "note": "(centres undefined)", "inhibition": 0}
    ]}
  ]
}
